# According to article PMC7862700, “An all-to-all approach to the identification of sequence-specific readers for epigenetic DNA modifications on cytosine”:
# Columns and labels:
# Experiment in all cases: DAPPL (digital affinity profiling via proximity ligation, sequencing); 10 mM Tris-HCl pH 7.5, 50 mM NaCl, 1 mM DTT, 4% glycerol, room temperature, 30 min; GST-TFs on glutathione beads, 16-mer random dsDNA library, 0.1% formaldehyde crosslink after washing; high values mean tight binding
# FLI1 = target: T1, FLI1 (Homo sapiens, UniProt Q01543 1-452); settings: protein: recombinant; tags: N-terminal GST; dsDNA, one strand shown
# T1 sequence: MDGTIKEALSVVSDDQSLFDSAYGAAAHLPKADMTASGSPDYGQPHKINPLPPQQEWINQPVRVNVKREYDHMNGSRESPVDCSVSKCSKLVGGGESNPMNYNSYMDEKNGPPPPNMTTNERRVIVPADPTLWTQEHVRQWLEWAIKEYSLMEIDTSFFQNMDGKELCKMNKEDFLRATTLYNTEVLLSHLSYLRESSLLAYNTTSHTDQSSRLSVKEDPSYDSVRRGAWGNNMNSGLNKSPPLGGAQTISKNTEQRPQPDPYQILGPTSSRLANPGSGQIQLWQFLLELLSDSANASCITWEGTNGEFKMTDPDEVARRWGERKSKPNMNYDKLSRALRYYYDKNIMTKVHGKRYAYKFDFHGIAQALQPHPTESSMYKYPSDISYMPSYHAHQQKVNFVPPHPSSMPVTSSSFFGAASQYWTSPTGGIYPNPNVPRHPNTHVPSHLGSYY
# Outline: (§1)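 Binding signal is given per hexamer as its read frequency for a factor divided by its frequency in the tag-only sample. GST-fused human transcription factors were expressed in yeast, captured on glutathione beads, barcoded with DNA and pooled with that sample, then incubated with 200 nmole of a 16-mer random double-stranded DNA library in Tris/NaCl/DTT/glycerol buffer for 30 min at room temperature. The pools were then washed, crosslinked, proximity-ligated, amplified by PCR and sequenced on an Illumina NextSeq500.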
# ELK1 = target: T2, ELK1 (Homo sapiens, UniProt P19419 1-428); settings: protein: recombinant; tags: N-terminal GST; dsDNA, one strand shown
# T2 sequence: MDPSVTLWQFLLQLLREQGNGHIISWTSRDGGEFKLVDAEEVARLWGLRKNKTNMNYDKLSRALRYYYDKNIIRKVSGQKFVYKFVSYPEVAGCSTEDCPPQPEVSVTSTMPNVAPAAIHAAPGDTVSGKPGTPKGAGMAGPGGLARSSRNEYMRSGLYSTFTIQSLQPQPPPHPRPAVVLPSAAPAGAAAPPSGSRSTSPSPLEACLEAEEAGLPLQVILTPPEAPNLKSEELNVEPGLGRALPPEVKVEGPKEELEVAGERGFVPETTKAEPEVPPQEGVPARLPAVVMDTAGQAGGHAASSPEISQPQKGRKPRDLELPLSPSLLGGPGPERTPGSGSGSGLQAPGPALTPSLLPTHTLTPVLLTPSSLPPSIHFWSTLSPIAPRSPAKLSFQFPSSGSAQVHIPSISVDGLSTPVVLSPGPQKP
# Outline: as §1
# GABPA = target: T3, GABPA (Homo sapiens, UniProt Q06546 1-454); settings: protein: recombinant; tags: N-terminal GST; dsDNA, one strand shown
# T3 sequence: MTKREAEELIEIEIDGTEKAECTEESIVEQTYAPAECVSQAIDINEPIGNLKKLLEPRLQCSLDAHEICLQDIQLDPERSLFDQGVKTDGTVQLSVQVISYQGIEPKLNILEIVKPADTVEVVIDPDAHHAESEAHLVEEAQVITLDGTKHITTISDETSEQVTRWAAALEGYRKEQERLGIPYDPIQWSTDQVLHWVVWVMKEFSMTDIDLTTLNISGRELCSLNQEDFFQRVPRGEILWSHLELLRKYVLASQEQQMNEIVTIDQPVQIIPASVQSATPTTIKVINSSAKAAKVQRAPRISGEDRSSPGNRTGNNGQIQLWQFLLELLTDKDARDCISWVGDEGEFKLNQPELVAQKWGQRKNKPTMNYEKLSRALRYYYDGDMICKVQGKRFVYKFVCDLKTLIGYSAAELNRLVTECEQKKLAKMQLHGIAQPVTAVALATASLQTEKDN
# Outline: as §1
# ERG = target: T4, ERG (Homo sapiens, UniProt P11308 1-479); settings: protein: recombinant; tags: N-terminal GST; dsDNA, one strand shown
# T4 sequence: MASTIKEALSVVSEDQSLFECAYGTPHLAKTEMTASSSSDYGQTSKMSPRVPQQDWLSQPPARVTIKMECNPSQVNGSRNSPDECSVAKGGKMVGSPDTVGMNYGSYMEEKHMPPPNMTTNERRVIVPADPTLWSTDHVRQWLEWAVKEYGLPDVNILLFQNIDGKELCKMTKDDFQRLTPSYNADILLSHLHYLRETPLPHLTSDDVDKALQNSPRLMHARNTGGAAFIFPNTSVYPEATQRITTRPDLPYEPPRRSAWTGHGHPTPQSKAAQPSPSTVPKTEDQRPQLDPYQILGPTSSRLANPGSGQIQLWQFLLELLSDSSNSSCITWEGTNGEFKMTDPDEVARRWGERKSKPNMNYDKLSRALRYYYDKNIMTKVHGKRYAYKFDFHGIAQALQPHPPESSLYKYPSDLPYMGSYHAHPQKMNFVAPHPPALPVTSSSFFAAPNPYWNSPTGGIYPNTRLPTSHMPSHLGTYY
# Outline: as §1
# ELF1 = ELF1 (Homo sapiens, UniProt P32519 1-619); settings: protein: recombinant; tags: N-terminal GST; dsDNA, one strand shown
# Chain of ELF1 (P32519 whole entry): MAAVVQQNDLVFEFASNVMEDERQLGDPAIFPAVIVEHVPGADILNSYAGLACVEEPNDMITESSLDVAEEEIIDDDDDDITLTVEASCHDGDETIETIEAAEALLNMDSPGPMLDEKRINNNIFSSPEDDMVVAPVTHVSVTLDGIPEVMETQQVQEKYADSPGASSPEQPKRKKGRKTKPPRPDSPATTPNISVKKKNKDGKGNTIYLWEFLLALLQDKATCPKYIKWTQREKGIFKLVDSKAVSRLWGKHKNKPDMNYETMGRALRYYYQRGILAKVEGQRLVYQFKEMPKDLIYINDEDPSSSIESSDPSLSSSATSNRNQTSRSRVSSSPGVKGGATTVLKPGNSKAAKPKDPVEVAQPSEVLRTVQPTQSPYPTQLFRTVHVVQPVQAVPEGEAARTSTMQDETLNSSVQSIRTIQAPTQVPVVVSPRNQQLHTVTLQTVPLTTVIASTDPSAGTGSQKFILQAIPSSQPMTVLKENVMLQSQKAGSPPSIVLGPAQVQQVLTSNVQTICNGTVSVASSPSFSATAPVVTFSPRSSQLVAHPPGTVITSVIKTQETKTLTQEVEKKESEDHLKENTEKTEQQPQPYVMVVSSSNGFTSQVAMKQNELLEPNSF
# Outline: as §1
# EHF = target: T5, EHF (Homo sapiens, UniProt Q9NZC4 1-300); settings: protein: recombinant; tags: N-terminal GST; dsDNA, one strand shown
# T5 sequence: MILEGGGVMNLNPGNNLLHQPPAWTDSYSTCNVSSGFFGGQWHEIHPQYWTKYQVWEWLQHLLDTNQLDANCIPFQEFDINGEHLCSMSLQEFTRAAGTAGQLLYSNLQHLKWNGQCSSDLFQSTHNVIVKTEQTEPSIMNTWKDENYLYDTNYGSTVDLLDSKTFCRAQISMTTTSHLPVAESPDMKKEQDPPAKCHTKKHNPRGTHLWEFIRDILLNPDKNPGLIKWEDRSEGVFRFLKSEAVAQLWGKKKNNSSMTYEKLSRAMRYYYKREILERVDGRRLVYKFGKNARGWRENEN
# Outline: as §1
# SPI1 = SPI1 (Homo sapiens, UniProt P17947 1-270); settings: protein: recombinant; tags: N-terminal GST; dsDNA, one strand shown
# Outline: as §1
# SPIB = SPIB (Homo sapiens, UniProt Q01892 1-262); settings: protein: recombinant; tags: N-terminal GST; dsDNA, one strand shown
# Chain of SPIB (Q01892 whole entry): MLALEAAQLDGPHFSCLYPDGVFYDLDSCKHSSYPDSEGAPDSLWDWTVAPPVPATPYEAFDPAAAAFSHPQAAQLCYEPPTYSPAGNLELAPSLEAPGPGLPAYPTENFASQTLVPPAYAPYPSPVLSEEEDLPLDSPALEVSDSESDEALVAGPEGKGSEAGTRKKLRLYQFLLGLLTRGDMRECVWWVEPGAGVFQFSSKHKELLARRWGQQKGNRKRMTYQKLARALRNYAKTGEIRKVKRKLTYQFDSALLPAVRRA
# Outline: as §1
# ELK3 = target: T6, ELK3 (Homo sapiens, UniProt P41970 1-407); settings: protein: recombinant; tags: N-terminal GST; dsDNA, one strand shown
# T6 sequence: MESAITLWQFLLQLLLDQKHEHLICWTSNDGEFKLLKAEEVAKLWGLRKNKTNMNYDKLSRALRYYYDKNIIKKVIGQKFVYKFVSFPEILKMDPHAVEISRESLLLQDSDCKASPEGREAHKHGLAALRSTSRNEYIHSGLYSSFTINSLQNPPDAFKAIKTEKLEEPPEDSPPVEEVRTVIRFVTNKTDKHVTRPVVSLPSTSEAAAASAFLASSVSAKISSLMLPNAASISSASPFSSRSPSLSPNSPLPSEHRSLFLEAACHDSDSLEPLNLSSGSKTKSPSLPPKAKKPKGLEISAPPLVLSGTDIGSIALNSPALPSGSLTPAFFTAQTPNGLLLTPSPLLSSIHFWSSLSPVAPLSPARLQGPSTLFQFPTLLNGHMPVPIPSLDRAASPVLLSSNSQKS
# Outline: as §1
# FEV = target: T7, FEV (Homo sapiens, UniProt Q99581 1-238); settings: protein: recombinant; tags: N-terminal GST; dsDNA, one strand shown
# T7 sequence: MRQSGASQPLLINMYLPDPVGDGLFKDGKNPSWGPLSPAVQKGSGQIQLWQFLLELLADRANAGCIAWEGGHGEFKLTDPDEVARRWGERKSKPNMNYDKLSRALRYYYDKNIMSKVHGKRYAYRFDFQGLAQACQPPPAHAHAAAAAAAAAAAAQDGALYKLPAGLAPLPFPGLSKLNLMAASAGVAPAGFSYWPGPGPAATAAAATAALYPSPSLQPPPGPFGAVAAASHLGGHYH
# Outline: as §1
# ETV5 = ETV5 (Homo sapiens, UniProt P41161 1-510); settings: protein: recombinant; tags: N-terminal GST; dsDNA, one strand shown
# Chain of ETV5 (P41161 whole entry): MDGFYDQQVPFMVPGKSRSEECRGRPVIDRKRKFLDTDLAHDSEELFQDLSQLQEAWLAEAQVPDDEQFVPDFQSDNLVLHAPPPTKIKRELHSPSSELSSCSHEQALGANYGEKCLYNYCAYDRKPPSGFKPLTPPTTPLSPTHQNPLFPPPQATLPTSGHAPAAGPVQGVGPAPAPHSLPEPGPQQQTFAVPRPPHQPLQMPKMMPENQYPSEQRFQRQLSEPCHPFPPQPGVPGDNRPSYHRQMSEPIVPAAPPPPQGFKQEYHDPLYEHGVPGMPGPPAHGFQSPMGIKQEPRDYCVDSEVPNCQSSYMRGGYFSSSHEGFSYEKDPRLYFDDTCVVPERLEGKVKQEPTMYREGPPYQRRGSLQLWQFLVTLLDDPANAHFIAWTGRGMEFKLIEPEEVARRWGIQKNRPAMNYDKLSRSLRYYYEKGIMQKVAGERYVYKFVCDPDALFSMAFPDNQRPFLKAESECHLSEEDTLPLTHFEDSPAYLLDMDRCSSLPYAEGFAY
# Outline: as §1
# HSF1 = HSF1 (Homo sapiens, UniProt Q00613 1-529); settings: protein: recombinant; tags: N-terminal GST; chain copies: 3; dsDNA, one strand shown
# Chain of HSF1 (Q00613 whole entry): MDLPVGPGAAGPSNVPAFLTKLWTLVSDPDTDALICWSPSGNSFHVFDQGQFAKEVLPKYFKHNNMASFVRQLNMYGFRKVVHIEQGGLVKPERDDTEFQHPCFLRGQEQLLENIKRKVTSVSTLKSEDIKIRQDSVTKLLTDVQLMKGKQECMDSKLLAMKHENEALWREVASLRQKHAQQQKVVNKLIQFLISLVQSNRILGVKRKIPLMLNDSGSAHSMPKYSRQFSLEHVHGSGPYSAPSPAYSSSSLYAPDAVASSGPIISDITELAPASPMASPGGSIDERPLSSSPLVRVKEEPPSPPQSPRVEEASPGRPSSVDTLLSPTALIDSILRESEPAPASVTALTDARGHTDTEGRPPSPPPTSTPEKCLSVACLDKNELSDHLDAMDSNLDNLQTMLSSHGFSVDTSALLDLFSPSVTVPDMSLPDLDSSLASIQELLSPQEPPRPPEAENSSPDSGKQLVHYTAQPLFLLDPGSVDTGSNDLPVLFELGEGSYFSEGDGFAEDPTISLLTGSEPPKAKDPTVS
# Outline: as §1
# SPIC = target: T8, SPIC (Homo sapiens, UniProt Q8N5J4 1-248); settings: protein: recombinant; tags: N-terminal GST; dsDNA, one strand shown
# T8 sequence: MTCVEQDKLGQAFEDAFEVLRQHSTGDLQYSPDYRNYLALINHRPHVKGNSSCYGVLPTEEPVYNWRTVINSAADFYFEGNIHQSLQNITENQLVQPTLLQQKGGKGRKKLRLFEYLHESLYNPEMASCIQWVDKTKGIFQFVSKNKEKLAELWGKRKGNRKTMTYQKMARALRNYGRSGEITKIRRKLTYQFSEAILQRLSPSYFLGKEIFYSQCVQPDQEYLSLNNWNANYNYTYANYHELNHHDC
# Outline: as §1
# ELF4 = ELF4 (Homo sapiens, UniProt Q99607 1-663); settings: protein: recombinant; tags: N-terminal GST; dsDNA, one strand shown
# Chain of ELF4 (Q99607 whole entry): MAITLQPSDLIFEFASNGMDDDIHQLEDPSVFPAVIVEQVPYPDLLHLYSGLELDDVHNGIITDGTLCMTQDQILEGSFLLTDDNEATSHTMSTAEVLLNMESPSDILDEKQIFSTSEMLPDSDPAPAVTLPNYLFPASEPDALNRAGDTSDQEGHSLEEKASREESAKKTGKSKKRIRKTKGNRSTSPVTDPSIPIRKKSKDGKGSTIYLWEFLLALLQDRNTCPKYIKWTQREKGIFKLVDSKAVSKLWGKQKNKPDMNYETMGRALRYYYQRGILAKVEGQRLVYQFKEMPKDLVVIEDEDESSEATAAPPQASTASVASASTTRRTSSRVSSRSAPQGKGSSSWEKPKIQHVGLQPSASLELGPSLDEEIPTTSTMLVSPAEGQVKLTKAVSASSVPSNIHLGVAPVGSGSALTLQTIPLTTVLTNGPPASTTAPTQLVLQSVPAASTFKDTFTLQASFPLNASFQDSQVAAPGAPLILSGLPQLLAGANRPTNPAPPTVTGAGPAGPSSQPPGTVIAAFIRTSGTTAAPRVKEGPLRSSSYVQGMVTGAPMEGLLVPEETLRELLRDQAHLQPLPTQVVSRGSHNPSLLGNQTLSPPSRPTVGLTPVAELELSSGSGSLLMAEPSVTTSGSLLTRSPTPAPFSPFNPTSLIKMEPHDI
# Outline: as §1
# ELK4 = target: T9, ELK4 (Homo sapiens, UniProt P28324-2 1-405); settings: protein: recombinant; tags: N-terminal GST; dsDNA, one strand shown
# T9 sequence: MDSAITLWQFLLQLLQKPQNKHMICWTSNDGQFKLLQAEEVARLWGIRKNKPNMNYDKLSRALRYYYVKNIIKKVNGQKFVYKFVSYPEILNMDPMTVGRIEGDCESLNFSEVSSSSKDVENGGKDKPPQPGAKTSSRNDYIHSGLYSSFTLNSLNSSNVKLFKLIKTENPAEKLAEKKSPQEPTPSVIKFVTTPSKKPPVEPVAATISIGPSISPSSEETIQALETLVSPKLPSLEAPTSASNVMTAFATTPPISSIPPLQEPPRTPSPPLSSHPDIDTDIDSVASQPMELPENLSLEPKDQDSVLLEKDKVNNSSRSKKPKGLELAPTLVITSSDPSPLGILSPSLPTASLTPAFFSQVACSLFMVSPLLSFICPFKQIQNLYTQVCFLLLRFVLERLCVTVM
# Outline: as §1
# ETV2 = target: T10, ETV2 (Homo sapiens, UniProt O00321 1-342); settings: protein: recombinant; tags: N-terminal GST; dsDNA, one strand shown
# T10 sequence: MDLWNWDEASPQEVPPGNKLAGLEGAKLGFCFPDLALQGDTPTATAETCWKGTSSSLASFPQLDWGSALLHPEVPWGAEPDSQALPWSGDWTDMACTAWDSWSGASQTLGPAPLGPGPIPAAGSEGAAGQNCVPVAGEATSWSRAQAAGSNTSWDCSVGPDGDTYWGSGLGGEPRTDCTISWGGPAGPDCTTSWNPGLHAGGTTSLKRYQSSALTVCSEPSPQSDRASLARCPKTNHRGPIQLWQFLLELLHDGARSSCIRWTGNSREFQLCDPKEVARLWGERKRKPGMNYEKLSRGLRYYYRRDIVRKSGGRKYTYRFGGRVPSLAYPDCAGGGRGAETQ
# Outline: as §1
# ELF3 = target: T11, ELF3 (Homo sapiens, UniProt P78545 1-371); settings: protein: recombinant; tags: N-terminal GST; dsDNA, one strand shown
# T11 sequence: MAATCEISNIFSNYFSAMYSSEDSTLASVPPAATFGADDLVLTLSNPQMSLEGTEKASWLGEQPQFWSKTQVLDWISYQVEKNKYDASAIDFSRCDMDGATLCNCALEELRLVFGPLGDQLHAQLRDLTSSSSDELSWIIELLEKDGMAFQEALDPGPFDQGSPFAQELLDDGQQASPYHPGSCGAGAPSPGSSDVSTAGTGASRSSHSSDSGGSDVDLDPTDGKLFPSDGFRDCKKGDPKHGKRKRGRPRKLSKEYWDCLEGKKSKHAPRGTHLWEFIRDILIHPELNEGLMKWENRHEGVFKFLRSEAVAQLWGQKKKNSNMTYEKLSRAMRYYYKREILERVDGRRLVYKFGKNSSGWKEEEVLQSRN
# Outline: as §1
# CRX = CRX (Homo sapiens, UniProt O43186 1-299); settings: protein: recombinant; tags: N-terminal GST; dsDNA, one strand shown
# Chain of CRX (O43186 whole entry): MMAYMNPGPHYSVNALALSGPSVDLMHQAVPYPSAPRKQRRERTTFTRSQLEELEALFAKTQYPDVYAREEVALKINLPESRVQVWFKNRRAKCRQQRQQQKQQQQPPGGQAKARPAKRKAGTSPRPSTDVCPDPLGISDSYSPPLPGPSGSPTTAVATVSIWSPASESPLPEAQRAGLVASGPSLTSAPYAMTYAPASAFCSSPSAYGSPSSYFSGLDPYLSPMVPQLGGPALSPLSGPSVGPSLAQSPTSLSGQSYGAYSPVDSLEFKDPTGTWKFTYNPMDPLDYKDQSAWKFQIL
# Outline: as §1
# ETV1 = ETV1 (Homo sapiens, UniProt P50549 1-477); settings: protein: recombinant; tags: N-terminal GST; dsDNA, one strand shown
# Chain of ETV1 (P50549 whole entry): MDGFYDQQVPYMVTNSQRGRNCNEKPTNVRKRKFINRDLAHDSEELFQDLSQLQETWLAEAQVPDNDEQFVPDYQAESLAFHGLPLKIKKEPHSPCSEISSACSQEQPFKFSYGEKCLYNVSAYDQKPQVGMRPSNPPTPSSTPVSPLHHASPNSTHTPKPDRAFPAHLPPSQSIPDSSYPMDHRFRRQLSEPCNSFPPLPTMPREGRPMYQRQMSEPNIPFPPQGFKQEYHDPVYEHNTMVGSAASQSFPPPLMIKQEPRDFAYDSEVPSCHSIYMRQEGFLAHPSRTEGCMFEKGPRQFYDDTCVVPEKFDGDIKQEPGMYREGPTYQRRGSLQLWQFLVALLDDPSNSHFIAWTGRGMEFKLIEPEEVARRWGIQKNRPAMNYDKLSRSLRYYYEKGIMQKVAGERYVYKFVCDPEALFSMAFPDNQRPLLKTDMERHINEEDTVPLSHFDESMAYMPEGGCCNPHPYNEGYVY
# Outline: as §1
sequence,measurement,setting,value
GTTTAA,binding signal,FLI1,"1.19 fold enrichment (6-mer frequency, TF over GST control)"
same,binding signal,ELK1,"1.19 fold enrichment (6-mer frequency, TF over GST control)"
same,binding signal,GABPA,"1.13 fold enrichment (6-mer frequency, TF over GST control)"
same,binding signal,ERG,"1.13 fold enrichment (6-mer frequency, TF over GST control)"
same,binding signal,ELF1,"1.13 fold enrichment (6-mer frequency, TF over GST control)"
same,binding signal,EHF,"1.17 fold enrichment (6-mer frequency, TF over GST control)"
same,binding signal,SPI1,"1.16 fold enrichment (6-mer frequency, TF over GST control)"
same,binding signal,SPIB,"1.27 fold enrichment (6-mer frequency, TF over GST control)"
same,binding signal,ELK3,"1.26 fold enrichment (6-mer frequency, TF over GST control)"
same,binding signal,FEV,"1.11 fold enrichment (6-mer frequency, TF over GST control)"
same,binding signal,ETV5,"1.07 fold enrichment (6-mer frequency, TF over GST control)"
same,binding signal,HSF1,"1.28 fold enrichment (6-mer frequency, TF over GST control)"
same,binding signal,SPIC,"1.02 fold enrichment (6-mer frequency, TF over GST control)"
same,binding signal,ELF4,"1.1 fold enrichment (6-mer frequency, TF over GST control)"
same,binding signal,ELK4,"1.14 fold enrichment (6-mer frequency, TF over GST control)"
same,binding signal,ETV2,"1.23 fold enrichment (6-mer frequency, TF over GST control)"
same,binding signal,ELF3,"1.05 fold enrichment (6-mer frequency, TF over GST control)"
same,binding signal,CRX,"1.79 fold enrichment (6-mer frequency, TF over GST control)"
same,binding signal,ETV1,"1.14 fold enrichment (6-mer frequency, TF over GST control)"
